Test results taken from ChEMBL document CHEMBL1201862, “PubChem BioAssay data set” (2004).
The whole screen tested about 44,000 sequences, of which about 3,200 (7.3%) were called active. Rule as the data show it: active = GI50 up to about 1.1 µM and inactive = higher. Only a selection was taken, and actives are over-represented in it overall. Potency and affinity values are given separately.

The substances below were run on DU-145.

Substance | GI50 [µM]
[Bis(aminomethyl)dimethylsilane]tetrachloroplatinum(IV), CHEMBL2146190 | 5.02
[Bis(aminomethyl)pentamethylenesilane]tetrachloropaltinum(IV), CHEMBL2146204 | 0.344
[Bis(aminomethyl)pentamethylenesilane]dichloropaltinum(II), CHEMBL2146202 | 1.29
[Bis(aminomethyl)tetramethylenesilane]tetrachloropaltinum(IV), CHEMBL2146189 | 2.22
CISPLATIN, CHEMBL11359 | 1.99
[Bis(aminomethyl)tetramethylenesilane]dichloropaltinum(II), CHEMBL2146205 | 8.15
